The structures appear in SMILES notation. This is part of a sample that, as a whole, favours compounds with a hit. Of some 83,000 tested, about 20% had one in any assay.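 Cell lines were cultured in 96-well plates, exposed to a single compound concentration, and assessed for percent growth 48 hours later.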 Values without a mark were called inactive. Active and inactive are the calls of the source. Rule for the calls: active = growth percent below 10; inactive = the rest.

Holding throughout (experiment): NCI-60 one-dose screen, 48 h (100 = growth as untreated, 0 = no growth, -100 = all killed)
Common to all, as to conditions: 10 µM unless noted

Test [1] deals with NCI-H23 lung.
Test [2] has as its system NCI-H226 lung.
Test [3] deals with NCI-H322M lung.
The subject of test [4] is HOP-62 NSCLC.
Test [5] relates to NCI-H460 lung.
The subject of test [6] is 786-0 renal.
In test [7] the test system is DU-145 prostate.
For test [8], the system named is MDA-MB-231 breast.
Test [9] has as its system SF-268 CNS.
Test [10] relates to SF-539 CNS.
Test [11] deals with M14 melanoma.
In test [12] the test system is SNB-19 CNS.
In test [13] the test system is U251 CNS.
Test [14] relates to SN12C renal.
For test [15], the system named is UO-31 renal.
Test [16] deals with SK-OV-3 ovarian.
Test [17] relates to MDA-MB-435 melanoma.
Test [18] has as its system SW-620 colon.
Test [19] relates to HCT-116 colon.
The test system of test [20] is KM12 colon.

For the compound `CCOC(=O)c1cnc(SCc2ccc(Cl)c(Cl)c2)nc1N1CC1`, the growth in test [1] was 51.1%; in test [2], 75.6%; in test [3], 69.7%; in test [4] it was 64.9%; in test [5] it was 41%; in test [6] it was 60%. In addition, the growth in test [7] is 66.7%; in [8], 51.7%; in test [9], 74.9%; in [10], 44.1%; in test [11] it was 41.8%; in [12], 62.9%. Further, the growth was 49% in test [13]; 58.4% in test [14]; 34.7% in test [15]; 74.6% in test [16]; 10.5% in test [17]; 33.8% in test [18]. Moreover, the growth in test [19] is 23.5%; in test [20], 50.5%.
Turning to `CC(/C=N/N=C(N)N)=N\N=C(N)N`, the growth in test [1] was 68.9%; in test [2], 95.8%; in test [3] it was 10%; in test [4], 64.2%; in test [5] it was 82.7%; in [6], 55.6%. Besides, the growth in [7] was 65.5%; in [8], 80.2%; in test [9], 50.3%; in test [10] it was 51.9%; in test [11], 80.3%; in [12], 78.1%. Further, the growth in test [13] is 77.8%; in test [14] it was 74.2%; in test [15], 46.9%; in [16] it was 84.9%; in [17] it was 89.2%; in [18], 70.6%. For the same compound, the growth in [19] is 49%; in test [20], 40.9%.
Consider `Cc1cc(NC(=O)CCc2ccc(N3C(N)=NC(N)=NC3(C)C)cc2)ccc1S(=O)(=O)F`, for which the growth in test [1] was 26.2%; in [2], 37.4%; in test [3] it was 29.7%; in test [4], 28.7%; in test [5], 12.3%; in test [6], 20.9%. The growth was 45.8% in [7]; 76.8% in [8]; 32.2% in [9]; 5.99% (active) in test [10]; 48.2% in test [11]; 45% in [12]. For the same compound, the growth in [13] was 24.2%; in [14], 32.8%; in test [15], 101%; in test [16], 67.3%; in test [17], 32%; in test [18], 23.1%. Also, the growth is 18.3% in test [19] and 18.8% in [20].
For `COc1ccc(C(=O)c2ccc([As]=O)cc2)cc1` (centres undefined), the growth in test [1] is -43.4% (active); in test [2], -59.6% (active); in [3], -94.1% (active); in test [4], -86.1% (active); in test [5] it was -62.5% (active); in test [6], -99.5% (active). Moreover, the growth in test [8] is -71% (active); in [9], -83.5% (active); in test [10] it was -91.6% (active); in test [11], -84% (active); in test [12], -81.4% (active); in [13], -98.1% (active). Further, the growth was -52.8% (active) in test [14]; -95% (active) in test [15]; -99.8% (active) in test [16]; -80.9% (active) in [17]; -64.4% (active) in [18]; -83.3% (active) in test [19]. In addition, in test [20], the growth was -93.7% (active).
Take `CC(C)C1c2ccc(O)cc2Oc2nc(N)c(C#N)c(N)c21` (centres undefined): the growth was 105% in [1]; 93.6% in [2]; 93.8% in test [3]; 92.9% in test [4]; 107% in [5]; 96.1% in test [6]. Moreover, the growth in [7] is 115%; in test [8], 89.9%; in test [9], 112%; in test [10] it was 93.5%; in test [11], 129%; in [12], 101%. For the same compound, the growth in test [13] was 95.8%; in test [14] it was 103%; in test [15], 89.2%; in test [16] it was 116%; in test [17], 103%; in [18], 115%. Moreover, the growth in test [19] and in [20] was 103% in each case.
`CN(C)P1(N(C)C)=NP(N(C)C)(N(C)C)=NP(N(C)C)(N(C)C)=N1`: the growth in test [1] is 106%; in test [2], 99.5%; in [3], 98.8%; in test [4], 99%; in [5], 107%; in test [6], 101%. The growth is 110% in test [7]; 107% in [8]; 105% in [9]; 104% in test [10]; 101% in test [11]; 103% in test [12]. Further, the growth in test [13] was 97.9%; in test [14], 107%; in test [15], 83.1%; in test [16], 106%; in test [17], 109%; in [18], 103%. Also, the growth in test [19] was 102%; in test [20], 104%.
As for `COc1cc(C2(C#N)CCN(C)CC2)cc(OC)c1OC`, the growth was 104% in test [1]; 110% in test [2]; 129% in [3]; 103% in test [4]; 102% in [5]; 102% in test [6]. In addition, the growth in test [7] was 113%; in test [8], 98.8%; in test [9], 90.9%; in test [10], 111%; in test [11] it was 90.9%; in test [12] it was 102%. For the same compound, the growth in test [13] was 101%; in test [14] it was 103%; in test [15] it was 79.8%; in test [16], 105%; in [17] it was 103%; in test [18] it was 97.3%. In addition, the growth in test [19] is 91.8%; in test [20], 100%.
For the compound `Cc1ccc(C[As+](c2ccccc2)(c2ccccc2)c2ccccc2)cc1`, the growth in test [1] was -11.1% (active); in [2], 8.52% (active); in test [3], 18.6%; in test [4] it was 9.44% (active); in test [5] it was 2.34% (active); in test [6] it was 13.5%. In addition, the growth is 23.8% in test [7]; 10.6% in test [8]; 24.1% in [9]; 24.1% in [10]; 4.54% (active) in test [11]; 17.2% in [12]. The growth in [13] was 10.9%; in test [14], 3.83% (active); in [15], 69%; in test [16], -4.76% (active); in test [17] it was -10.3% (active); in test [18], 11.9%. The figures for the growth in test [19] and in test [20] were 2.52% (active) and 3.2% (active), respectively.
`O=C(NCc1ccc([N+](=O)[O-])cc1)Nc1ccc(S(=O)(=O)F)cc1`: the growth in [1] is 81.3%; in [2] it was 63.7%; in [3], 88.3%; in test [4] it was 70.5%; in test [5], 95.8%; in [6] it was 80.1%. Moreover, the growth in [7] is 102%; in test [8] it was 80.4%; in [9], 89.9%; in [10] it was 88.3%; in test [11], 93.5%; in test [12] it was 88.6%. Further, the growth in test [13] was 85.7%; in test [14], 85.8%; in test [15] it was 61.2%; in test [16], 94.9%; in test [17], 92.8%; in [18] it was 91.8%. For the same compound, the results for the growth in [19] and in [20] were 82.2% and 84.2%, respectively.
